Measured values from PubChem BioAssay (NCATS).
A number with no mark means an inactive call. Results filed as inconclusive are left out. Calls of active or inactive are those of the source. Calls come from the whole dose curve; as a rule, active = well fitted curve in the direction sought with a large enough effect; inconclusive = small, poorly fitted or top-dose-only effect, or another doubt; inactive = no such curve, though single readings can be large; an effect the other way counts as inactive or inconclusive.

Assays:
[1] = Confirmatory screen NINDS Rhodamine qHTS for Zika virus inhibitors (AID 1347161)
How it was run: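 Kinetic fluorescence (Ex 480 nm, Em 540 nm) over 15 min with 1.5 microM Rhodamine110 peptide and 25 nM linked protease.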

[2] = Confirmation and Secondary Assay for Modulators of Hemoglobin Beta Chain Splicing at IVS2 654 locus (AID 910)
How it was run: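 Readout: per-well total peak green fluorescence (488 nm ex, 500–520 nm em) from objects 5–250 µm, reflecting correct splicing of an EGFP-654 reporter. Compounds were applied for 2 days at 37 °C to overnight-plated HeLa EGFP-654 cells; controls were DMSO and 500 nM IVS2-654 PNA.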

[3] = Confirmation and Secondary Assay for Modulators of Hemoglobin Beta Chain Splicing at IVS2 705 locus (AID 930)
How it was run: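 Splice-correction reporter: EGFP cDNA split by beta-globin intron 2 bearing the 705 mutation, stably in HeLa. Compound incubation 2 days, 37C; fluorescent objects 5-250 µm summed per well.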

[4] = biological target: N-terminal Xaa-Pro-Lys N-methyltransferase 1 (Homo sapiens) (UniProt Q9BV86); assay: Confirmatory qHTS for Inhibitors of N-terminal methyltransferase 1 (NTMT1): MTaseGlo Assay (AID 1645874); conditions: NTMT1 enzyme, MTase-Glo SAH luminescence
How it was run: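 qHTS format: NTMT1 125 nM, SAM 100 uM, peptide SPKRIA 1 uM final; 15 min compound preincubation, 30 min reaction at room temperature. MTase-Glo luminescence.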

[5] = Viability counterscreen for agonist of constitutive androstane receptor (CAR) against the NCATS DSHEA and TCM libraries (AID 1794838)
How it was run: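 Cell health was measured as CellTiter-Fluor signal in HepG2-CYP2B6-hCAR cells treated for 24 h with substances alongside the hCAR antagonist PK11195 (0.75 uM final).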

[6] = biological target: Nuclear receptor subfamily 1 group I member 3 (Homo sapiens) (UniProt Q14994); assay: Primary qHTS for agonist of constitutive androstane receptor (CAR) against the NCATS DSHEA and TCM libraries (AID 1794839)
How it was run: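 qHTS, agonist mode: HepG2-CYP2B6-hCAR, 2,500 cells/well, 5 h attach; cpds + PK11195 0.75 µM final; 24 h, 37 °C, 5% CO2. Readouts: CellTiter-Fluor (405/540 nm), then ONE-Glo luminescence.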

[7] = HepG2 viability counterscreen (readout 2: ATP content) against the NCATS DSHEA and TCM libraries (AID 1794840)
How it was run: (§1)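 Same wells read twice: first fluorescence from cleaved GF-AFC substrate (25 uM final, 30 min, 37C) for live-cell protease, then CellTiter-Glo luminescence after 30 min at room temperature for ATP. HepG2 cells were exposed ~24 h to substances.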

[8] = HepG2 viability counterscreen (readout 1: protease activity) against the NCATS DSHEA and TCM libraries (AID 1794841)
How it was run: as §1

[9] = biological target: Cytochrome P450 3A4 (Homo sapiens) (UniProt P08684); assay: qHTS for inhibitors of CYP3A4 against the NCATS DSHEA and TCM libraries (AID 1919971)
How it was run: (§2)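 Light output from converted D-luciferin reports remaining CYP activity. Compounds preincubate with enzyme and substrate for 15 min; NADPH regeneration (1x final) runs the reaction for 30-45 min.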

[10] = biological target: Cytochrome P450 2D6 (Homo sapiens) (UniProt P10635); assay: qHTS for inhibitors of CYP2D6 against the NCATS DSHEA and TCM libraries (AID 1919972)
How it was run: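 Steps: enzyme plus luciferin substrate dispensed; test substances pinned; 15 min RT; 1x NADPH regenerating solution added, 30–45 min RT protected from light; detection reagent, 30 min RT; luminescence measured. Minus-enzyme wells as background.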

[11] = biological target: Cytochrome P450 2C9 (Homo sapiens) (UniProt P11712); assay: qHTS for inhibitors of CYP2C9 against the NCATS DSHEA and TCM libraries (AID 1919973)
How it was run: as §2

[12] = biological target: Cytochrome P450 2C19 (Homo sapiens) (UniProt P33261); assay: qHTS for inhibitors of CYP2C19 against the NCATS DSHEA and TCM libraries (AID 1919974); conditions: CYP2C19 enzyme inhibition, luminescence qHTS
How it was run: as §2

[13] = KB-3-1 P-gp reporter qHTS against the NCATS DSHEA and TCM libraries (AID 1919975)
How it was run: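 KB-3-1 parental line, 1536-well qHTS: cells seeded, ~4 h attachment, pintool compound addition, ~72 h at 37C, then CellTiter-Glo, 30 min RT, luminescence. Concentration-response format.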

[14] = biological target: Cytochrome P450 1A2 (Homo sapiens) (UniProt P05177); assay: qHTS for inhibitors of CYPIA2 against the NCATS DSHEA and TCM libraries (AID 1919976)
How it was run: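 In this quantitative HTS, inhibition of recombinant human CYP1A2 was measured as loss of luciferin-derived luminescence. Turnover ran 30-45 min at RT after NADPH regeneration solution was added.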

[15] = qHTS Counterscreen for compound interference against the NCATS DSHEA and TCM libraries (AID 1919978); conditions: firefly luciferase detection reagent interference, luminescence
How it was run: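 Compounds, titrated from 19.5 nM to 39.8 uM final, were pinned onto 1 uM D-luciferin or plain 100 mM potassium phosphate. After 15 min at room temperature, luciferin detection reagent was added for 30 min before the luminescence read.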

[16] = Dual reporter qHTS for agonist of Pregnane X Receptor (hPXR) against the NCATS DSHEA and TCM libraries: Fluorescence readout (AID 1920058)
How it was run: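 Measures viability of the PXR reporter HepG2 line by protease-substrate fluorescence (405/540 nm), taken 1 h after CellTiter-Fluor addition. Substances are tested as concentration series over a ~24 h exposure, with rifampicin as agonist control.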

[17] = Counterscreen qHTS for small molecule stabilizers of the endoplasmic reticulum resident proteome: GLuc-NoTag assay (AID 1508627)
How it was run: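 Luminescence of Gaussia luciferase secreted into the medium (coelenterazine, 0.07x final, unlysed cells) was the read-out. Human SH-SY5Y neuroblastoma cells constitutively secreting untagged GLuc received compound for 19 h, then 100 nM thapsigargin for 4 h.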

[18] = Confirmatory qHTS for small molecule stabilizers of the endoplasmic reticulum resident proteome: Secreted ER Calcium Modulated Protein (SERCaMP) assay (AID 1508628)
How it was run: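 We seeded SH-SY5Y-GLuc-SERCaMP cells, added compounds (three concentrations in the primary run, eleven up to 76.6 uM in confirmation), incubated 16 h, depleted ER calcium with thapsigargin, and read luciferase 4 h later.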

[19] = Cell Viability qHTS for small molecule stabilizers of the endoplasmic reticulum resident proteome (AID 1508629); conditions: cell viability counter-screen, 100 nM thapsigargin for final 4 h
[20] = biological target: Luciferin 4-monooxygenase (Photinus pyralis) (UniProt P08659); assay: Biochemical firefly luciferase enzyme assay for NPC (AID 624030)
How it was run: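 Direct inhibition of firefly luciferase enzyme (10 nM final, 50 mM Tris Acetate) assessed by luminescence within 5 minutes. Percent activity scaled between DMSO and PTC124 positive control, with concentration-effect curves classified by fit quality and response.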

Sequence of Cytochrome P450 2C19 (Homo sapiens) (P33261 whole entry, looked up): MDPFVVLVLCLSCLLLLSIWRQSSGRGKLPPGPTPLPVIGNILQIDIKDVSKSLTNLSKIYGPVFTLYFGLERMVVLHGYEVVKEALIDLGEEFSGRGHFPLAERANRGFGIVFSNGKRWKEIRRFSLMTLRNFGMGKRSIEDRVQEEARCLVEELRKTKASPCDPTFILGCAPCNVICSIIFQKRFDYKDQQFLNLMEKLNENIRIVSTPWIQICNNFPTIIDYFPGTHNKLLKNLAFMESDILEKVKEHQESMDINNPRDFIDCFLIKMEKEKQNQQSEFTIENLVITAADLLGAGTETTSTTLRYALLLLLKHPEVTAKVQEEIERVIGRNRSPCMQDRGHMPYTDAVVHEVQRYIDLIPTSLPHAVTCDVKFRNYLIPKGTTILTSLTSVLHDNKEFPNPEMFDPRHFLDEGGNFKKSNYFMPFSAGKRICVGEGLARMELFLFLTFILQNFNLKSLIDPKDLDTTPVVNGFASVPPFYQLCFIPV
Sequence of Luciferin 4-monooxygenase (Photinus pyralis) (P08659 whole entry, looked up): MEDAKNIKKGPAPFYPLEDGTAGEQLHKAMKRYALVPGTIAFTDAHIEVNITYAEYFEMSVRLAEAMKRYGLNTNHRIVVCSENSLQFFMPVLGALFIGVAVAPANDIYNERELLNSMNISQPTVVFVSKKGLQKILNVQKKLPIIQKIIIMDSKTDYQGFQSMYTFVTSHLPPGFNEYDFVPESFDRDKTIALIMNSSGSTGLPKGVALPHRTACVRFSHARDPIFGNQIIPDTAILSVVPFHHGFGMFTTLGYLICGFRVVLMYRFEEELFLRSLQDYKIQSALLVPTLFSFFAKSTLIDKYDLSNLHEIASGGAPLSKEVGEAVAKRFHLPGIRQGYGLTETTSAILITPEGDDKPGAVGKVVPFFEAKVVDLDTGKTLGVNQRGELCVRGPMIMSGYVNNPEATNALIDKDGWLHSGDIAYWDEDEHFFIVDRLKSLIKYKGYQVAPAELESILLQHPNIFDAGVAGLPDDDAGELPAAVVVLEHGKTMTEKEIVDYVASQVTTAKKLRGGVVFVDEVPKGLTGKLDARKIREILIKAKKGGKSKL
Sequence of Nuclear receptor subfamily 1 group I member 3 (Homo sapiens) (Q14994 whole entry, looked up): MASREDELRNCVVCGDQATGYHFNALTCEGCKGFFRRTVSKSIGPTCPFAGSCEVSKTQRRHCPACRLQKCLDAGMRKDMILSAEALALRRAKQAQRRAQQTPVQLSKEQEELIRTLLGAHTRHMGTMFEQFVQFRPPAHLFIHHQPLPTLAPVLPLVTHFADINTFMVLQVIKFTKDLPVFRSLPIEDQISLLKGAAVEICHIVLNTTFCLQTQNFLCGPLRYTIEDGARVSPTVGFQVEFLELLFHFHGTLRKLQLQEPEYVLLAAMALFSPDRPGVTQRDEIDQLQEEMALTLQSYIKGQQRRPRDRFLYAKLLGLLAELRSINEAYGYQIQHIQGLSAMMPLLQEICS
Sequence of Cytochrome P450 3A4 (Homo sapiens) (P08684 whole entry, looked up): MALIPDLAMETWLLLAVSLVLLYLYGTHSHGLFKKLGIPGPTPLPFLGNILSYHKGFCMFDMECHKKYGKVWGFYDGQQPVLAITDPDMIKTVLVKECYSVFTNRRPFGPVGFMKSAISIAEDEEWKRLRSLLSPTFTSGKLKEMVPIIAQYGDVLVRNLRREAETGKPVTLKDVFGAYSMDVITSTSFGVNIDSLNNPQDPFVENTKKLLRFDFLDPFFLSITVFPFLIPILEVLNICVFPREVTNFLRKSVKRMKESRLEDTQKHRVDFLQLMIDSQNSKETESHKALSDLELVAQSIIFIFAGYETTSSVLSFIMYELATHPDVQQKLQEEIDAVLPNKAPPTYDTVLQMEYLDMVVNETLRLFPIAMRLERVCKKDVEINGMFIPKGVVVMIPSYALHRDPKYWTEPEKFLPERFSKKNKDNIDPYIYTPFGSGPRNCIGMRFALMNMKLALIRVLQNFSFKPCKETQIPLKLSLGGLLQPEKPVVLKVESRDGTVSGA
Sequence of N-terminal Xaa-Pro-Lys N-methyltransferase 1 (Homo sapiens) (Q9BV86 whole entry, looked up): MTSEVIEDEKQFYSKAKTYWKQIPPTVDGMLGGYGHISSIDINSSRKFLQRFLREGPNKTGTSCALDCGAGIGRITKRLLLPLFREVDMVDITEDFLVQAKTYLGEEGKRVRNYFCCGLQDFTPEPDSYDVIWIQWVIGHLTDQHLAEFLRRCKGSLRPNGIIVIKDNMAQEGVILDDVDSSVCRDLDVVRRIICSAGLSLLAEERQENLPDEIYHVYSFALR
Sequence of Cytochrome P450 2C9 (Homo sapiens) (P11712 whole entry, looked up): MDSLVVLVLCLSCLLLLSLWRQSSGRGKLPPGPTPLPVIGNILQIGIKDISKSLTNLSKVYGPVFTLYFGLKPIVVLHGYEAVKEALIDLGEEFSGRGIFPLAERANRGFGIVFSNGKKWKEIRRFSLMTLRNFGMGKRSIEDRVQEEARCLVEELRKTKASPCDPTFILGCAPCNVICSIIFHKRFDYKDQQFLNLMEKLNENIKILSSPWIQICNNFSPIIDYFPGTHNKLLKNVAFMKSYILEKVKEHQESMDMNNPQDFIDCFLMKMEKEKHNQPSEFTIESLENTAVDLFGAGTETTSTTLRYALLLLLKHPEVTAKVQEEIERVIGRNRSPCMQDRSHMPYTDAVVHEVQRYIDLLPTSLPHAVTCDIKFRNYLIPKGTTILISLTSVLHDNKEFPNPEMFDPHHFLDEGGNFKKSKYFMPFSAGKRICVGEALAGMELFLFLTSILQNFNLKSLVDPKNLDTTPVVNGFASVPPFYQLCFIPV
Sequence of Cytochrome P450 1A2 (Homo sapiens) (P05177 whole entry, looked up): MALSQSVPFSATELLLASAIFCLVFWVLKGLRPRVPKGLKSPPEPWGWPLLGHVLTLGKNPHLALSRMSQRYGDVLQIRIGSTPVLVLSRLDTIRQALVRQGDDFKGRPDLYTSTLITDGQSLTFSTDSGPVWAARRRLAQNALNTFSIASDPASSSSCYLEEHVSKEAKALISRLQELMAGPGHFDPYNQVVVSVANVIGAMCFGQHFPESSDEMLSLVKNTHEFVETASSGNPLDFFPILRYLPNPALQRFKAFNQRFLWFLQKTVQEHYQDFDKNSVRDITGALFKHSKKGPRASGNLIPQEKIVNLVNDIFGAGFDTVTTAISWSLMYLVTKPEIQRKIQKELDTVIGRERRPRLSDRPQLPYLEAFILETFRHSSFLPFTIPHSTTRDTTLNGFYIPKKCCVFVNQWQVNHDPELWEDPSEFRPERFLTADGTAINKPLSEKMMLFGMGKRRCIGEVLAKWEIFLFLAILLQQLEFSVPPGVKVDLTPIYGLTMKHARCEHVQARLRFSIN
Sequence of Cytochrome P450 2D6 (Homo sapiens) (P10635 whole entry, looked up): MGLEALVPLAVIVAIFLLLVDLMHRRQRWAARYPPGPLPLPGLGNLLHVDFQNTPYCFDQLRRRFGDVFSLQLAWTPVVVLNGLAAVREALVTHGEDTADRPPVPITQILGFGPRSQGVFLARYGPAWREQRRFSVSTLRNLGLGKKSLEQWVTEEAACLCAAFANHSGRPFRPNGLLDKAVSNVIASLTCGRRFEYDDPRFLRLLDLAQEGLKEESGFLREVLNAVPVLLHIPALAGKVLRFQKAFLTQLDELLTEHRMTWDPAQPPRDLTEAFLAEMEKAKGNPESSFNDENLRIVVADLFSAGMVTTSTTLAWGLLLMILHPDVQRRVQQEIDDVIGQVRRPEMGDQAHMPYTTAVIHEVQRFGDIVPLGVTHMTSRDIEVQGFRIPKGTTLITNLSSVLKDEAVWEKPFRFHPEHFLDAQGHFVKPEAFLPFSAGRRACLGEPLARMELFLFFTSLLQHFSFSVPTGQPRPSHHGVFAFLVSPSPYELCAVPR

Q: With `CNc1ccc2oc(C[C@H]3O[C@@]4(CC[C@H]3C)O[C@H](C(C)C(=O)c3ccc[nH]3)[C@H](C)C[C@H]4C)nc2c1C(=O)O` (stereo not given in full) as the compound, how does the Potency [1] read?
A: 31.2 µM (active)

Q: Which Potency [2] does the source give for `CC1CCCC(=O)CCC/C=C/c2cc(O)cc(O)c2C(=O)O1` (stereo not given) here?
A: inactive

Q: And the outcome [3]?
A: inactive

Q: And the Potency [4]?
A: 15.8 µM (active)

Q: What does the source list for `C=C(CO)C(=O)O[C@H]1CC(=C)[C@@H]2C[C@H](O)C(=C)[C@@H]2[C@H]2OC(=O)C(=C)[C@@H]21`?
A: outcome [5]: inactive; outcome [6]: inactive; outcome [7]: inactive; outcome [8]: inactive; outcome [9]: inactive; outcome [10]: inactive; outcome [11]: inactive; Potency [12]: 2.24 µM (active); outcome [13]: inactive; Potency [14]: 2.51 µM (active); max response [15]: -4.75%; outcome [16]: inactive

Q: Which Potency [17] does the source give for `C[C@H]1CCC/C=C/C2C[C@H](O)C[C@H]2[C@H](O)/C=C/C(=O)O1` (stereo not given in full) here?
A: inactive

Q: What about the Potency [18] of the same compound?
A: inactive

Q: What about the max response [19] of the same compound?
A: 21.4%

Q: With `O=C(CC1NCCC[C@H]1O)Cn1cnc2cc(Br)c(Cl)cc2c1=O` (stereo not given in full) as the compound, how does the Potency [20] read?
A: inactive
